Records with an inconclusive call do not appear. A number with no mark means an inactive call. Active and inactive are the calls of the source. The call rests on the fitted dose curve.
assay: qHTS assay to identify small molecule agonists or antagonists of the thyroid stimulating hormone receptor (TSHR) signaling pathway - wild type cell line counter screen (AID 1259384); conditions: HEK293 wild type, cAMP HTRF counter-screen, stronger effect = higher value; series mostly up to 92.4 µM; cAMP activity change: at the top concentration
Text: U.S. Tox21 Program National Center for Advancing Translational Sciences [NCATS] NIH Chemical Genomics Center [NCGC] U.S. Environmental Protection Agency [EPA] National Institutes of Environmental Health Sciences [NIEHS] National Toxicology Program [NTP] U.S. Food and Drug Administration [FDA] Tox21 Assay Overview: TSHR is the receptor for thyrotropin (thyroid stimulating hormone or TSH), a member of the glycoprotein hormone family. TSH is released by the anterior pituitary gland and is the main regulator of thyroid gland growth and development. Upon binding circulating thyrotropin, a G-protein signal cascade activates adenylyl cyclase and […] cAMP concentration is increased. cAMP is a key second messenger involved extensively in cellular signal transduction pathways associated with the majority of G-protein coupled receptors (GPCRs). The activation of these GPCRs by neurotransmitters, lipids, nucleotides, peptides and hormones results in the activation or the inhibition of plasma membrane-bound adenylate cyclase through heterotrimeric G-proteins. A cell-based TSHR-Hek293 assay can be used to identify TSHR agonists. To eliminate the false positive compounds identified from screening a cell-based TSHR-Hek293 cell line, cAMP assay in a wild type Hek293 cells was used as a counter screening.
Tox21 Assay Protocol Summary: Hek293 cells (wild type) were dispensed at 800 cells/4 uL/well in 1536-well white plates using a Multidrop dispenser. After the assay plates were incubated at a 37 C/5% CO2 incubator for 18 hrs, 23 nL of compounds dissolved in DMSO, positive controls or DMSO only was transferred to the assay plate by a pin tool, followed by 1 ul medium containing Ro20-1724. After 30 min of incubation at room temperature, 2.5 ul/well of cAMP-d2 and 2.5 ul/well of anti-cAMP-cryptate were added respectively into the assay plates using a Flying Reagent Dispenser. The plates were incubated at room temperature for 1 hr. The fluorescence intensity in the plates was measured using an Envision plate reader. Each test compound was measured at 15 concentrations and in triplicates.
On the % scale 0 is the no-effect control and ±100 the full control effect.

Compound	cAMP activity change	outcome
CCCC/C=C/CCCCO	-2.84%	–
CN(C)CCCOC1(Cc2ccccc2)CCCCCC1	-7.49% [at 42.5 µM]	–
NC(=O)CC[C@@H]1NC(=O)[C@H](Cc2ccccc2)NC(=O)[C@H](Cc2ccc(O)cc2)NC(=O)CCSSC[C@@H](C(=O)N2CCC[C@H]2C(=O)N[C@@H](CCCN=C(N)N)C(=O)NCC(N)=O)NC(=O)[C@H](CC(N)=O)NC1=O	3.01% [at 42.5 µM]	–
COc1cc(-c2nc(NC(=O)c3cc4cc(C)cc(C)c4n3CC(=O)O)sc2CCC2CCCCC2)c(OC)cc1Cl	2.39%	–
CCCC(C)c1ccccc1O (stereo not given)	-0.0314%	–
O=C(c1ccc(O)cc1O)c1ccc(O)cc1O	–	inactive
CC[C@H]1O[C@]2(CC[C@@H]1C)C[C@@H]1C[C@@H](C/C=C(\C)C[C@@H](C)/C=C/C=C3\CO[C@@H]4[C@H](O)C(C)=C[C@@H](C(=O)O1)[C@]34O)O2	0.4%	–
ON=C1CCCC1	-0.651%	–
CCCCCCCCCCCCCC[P+](CCCC)(CCCC)CCCC (tested in a mixture with another compound)	0.646%	–
Oc1ccc2cc(SSc3ccc4cc(O)ccc4c3)ccc2c1	–	inactive
CCc1oc2ccccc2c1C(=O)c1cc(Br)c(O)c(Br)c1	8.79% [at 42.5 µM]	–
COc1cccc(N)c1	-3.45%	–
CSc1cnc(C)cn1	5.51% [at 240 µM]	–
Cc1ccc(-n2nc(C(C)(C)C)cc2NC(=O)Nc2ccc(OCCN3CCOCC3)c3ccccc23)cc1	-16.4% [at 42.5 µM]	–
O=[N+]([O-])c1ccccc1Nc1ccccc1	1.69%	–
Nc1ccc(N)c2ccccc12	-12.6%	–
CCN(CCC#N)c1ccc(N=Nc2c(Cl)cc([N+](=O)[O-])cc2Cl)cc1	-3.68%	–
Cc1cc(O)c2ccccc2c1O	-2.95% [at 42.5 µM]	–
CCCCCCCC[N+](CCCCCCCC)(CCCCCCCC)CCCCCCCC	7.83%	–
O=C1C=CC(=O)N1c1ccc(Cc2ccc(N3C(=O)C=CC3=O)cc2)cc1	-0.259%	–

Compound	cAMP activity change	outcome
Cc1ccc2oc(CN(Cc3ccccc3)C(=O)Nc3c(F)cc(F)cc3F)c(-c3ccc(Cl)cc3)c2c1	0.147%	–
CCCCCCCCCCCCCCCC(=O)OC[C@H](O)[C@H]1OC(=O)C(O)=C1O	2.59%	–
O=C(NO)C1(NS(=O)(=O)c2ccc(Oc3ccc(F)cc3)cc2)CCOCC1	-0.0157%	–
CS(=O)(=O)CCNCc1ccc(-c2ccc3ncnc(Nc4ccc(OCc5cccc(F)c5)c(Cl)c4)c3c2)o1	-0.552% [at 42.5 µM]	–
Cc1cc(N)c(S(=O)(=O)O)cc1Cl	5.49%	–
CCCN(CCC)c1c([N+](=O)[O-])cc(C(F)(F)F)c(N)c1[N+](=O)[O-]	8.09%	–
O=C(Oc1cccc2cccnc12)c1ccccc1	-0.602% [at 42.5 µM]	–
CC(=O)S[C@@H]1CC2=CC(=O)CC[C@]2(C)[C@H]2CC[C@@]3(C)[C@@H](CC[C@@]34CCC(=O)O4)[C@H]12	0.223%	–
Oc1ccc2c(c1)-c1ccccc1C2	6.38%	–
O=Cc1cc(O)ccc1Br	-0.545%	–
CCOc1nc2cccc(C(=O)OC(C)OC(=O)OC3CCCCC3)c2n1Cc1ccc(-c2ccccc2-c2nn[nH]n2)cc1 (stereo not given)	3.35%	–
O=[N+]([O-])c1cc(Cl)c(Cl)c(Cl)c1Cl	-1.77%	–
c1cc(C(c2ccc(OCC3CO3)cc2)c2ccc(OCC3CO3)cc2)ccc1OCC1CO1 (stereo not given)	2.98%	–
CN(C)C(=O)C1(N2CCCCC2)CCN(CC[C@@]2(c3ccc(Cl)c(Cl)c3)CN(C(=O)c3ccccc3)CCO2)CC1	1.89%	–
Cc1nc(-c2ccc3c(c2)CCN(CCC2CCC(NC(=O)/C=C/c4ccc(F)cc4)CC2)CC3)no1 (stereo not given)	5.15% [at 42.5 µM]	–
Nc1nc2ccccc2n1Cc1ccc(F)cc1	5.43% [at 42.5 µM]	–
CSc1ccc(C(=O)c2[nH]c(=O)[nH]c2C)cc1	-1.54% [at 42.5 µM]	–
Cc1onc(-c2ccccc2Cl)c1C(=O)N[C@@H]1C(=O)N2[C@@H]1SC(C)(C)[C@@H]2C(=O)O	-4.09% [at 42.5 µM]	–
On1ccccc1=S	0.141%	–
CCN(C(=O)c1cc(C)cc(OC[C@H](C)Nc2ccncc2)c1)C(C)C	-0.0011% [at 42.5 µM]	–
